The text below walks through data of PubChem BioAssay (NCI).

This is part of a sample that, as a whole, favours compounds with a hit. Of some 83,000 tested, about 20% had one in any assay.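 For each line, cells grew in 96-well plates with the test compound present at a single concentration for 48 hours.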 Unmarked numbers belong to inactive results. Calls of active or inactive are those of the source. The calls were made as follows: active = growth percent below 10; inactive = the rest.

The subject of this experiment is A498 renal. Briefly: NCI-60 one-dose screen, 48 h (100 = growth as untreated, 0 = no growth, -100 = all killed). Conditions: 10 µM unless noted.
With `C=CCn1c(C)nc2cc(Nc3nc(N4CCCC4)nc4ccccc34)ccc21`, the growth is 71.4%. In the case of `Cc1ccc(/C=C/c2c(C(=O)/C=C/c3ccc(Cl)cc3)c(C)nc3ccccc23)cc1`, the growth was -16.1% (active). For `COc1cc(/C=C/C(=O)c2cccc(-n3cc(-c4ccccc4)[nH]c3=O)c2)ccc1O`, the growth was 116%. With `C=CCOC1=CC(=O)c2ccccc2C1=O`, the growth was 74.6%. As for `Cn1cc(-c2csc(-c3ccccc3)n2)c2cccnc21`, the growth was -82.4% [100 µM] (active). As for `c1ccc(-c2nc([P+](c3ccccc3)(c3ccccc3)c3ccccc3)c(N3CCOCC3)o2)cc1`, the growth is 11.7%. In the case of `O=C(COc1ccc(/C=C2\Oc3ccccc3C2=O)cc1)Nc1nc2c(s1)CCCC2`, the growth is 110%. Next, `COc1ccc(C2c3ccc4ccccc4c3Oc3nc(C)[nH]c(=O)c32)cc1` (centres undefined): 92.5%; `CN(C)c1ccc(-c2ccc3[nH]c(=O)nc(-c4ccccc4)c3c2)cn1`: 52.3%. On to `O=C1/C(=C\c2c[nH]c3ccccc23)c2ccccc2N1c1c(Cl)cccc1Cl`, for which the growth is 19.2%.

As to `Cc1cc(/C=C\c2ccc3ccccc3[n+]2C)c(O)c2ncccc12`, the growth was 30.5%. With `O=C1N=c2cc3c(cc2=C/C1=C/c1sc(=S)n(CCc2ccc(O)cc2)c1O)OCCO3`, the growth was 80.2%. Consider `N#Cc1nc(C#N)c(Sc2ccccc2)c(Sc2ccccc2)c1Sc1ccccc1`, for which the growth is -14.1% (active). For the compound `Cc1cc(NCCCCNc2ccnc3cc(Cl)ccc23)nc(Nc2ccc(C(=O)N3CCCC3)cc2)n1`, the growth was 62.6%.
